# Results published in paper PMC4552634, “A New Set of Chemical Starting Points with Plasmodium falciparum Transmission-Blocking Potential for Antimalarial Drug Discovery” (PLoS ONE, 2015).
# The campaign covered roughly 13,000 compounds. About 3,200 (25%) showed an effect of 50% or more. The list shows a part of the results.
# Tested on: P. falciparum stage V gametocytes
# Design: BacTiter-Glo ATP luminescence viability of purified stage V gametocytes in 384-well plates, per cent inhibition versus DMSO
# Conditions: 48 h, 5 µM; inhibitor
row,Compound,% Inhibition [%]
1,CCNc1cc(C(=O)N[C@@H](Cc2ccccc2)[C@H](O)CNC(C)CCCC(C)C)cc(N2CCCS2(=O)=O)c1 (some centres unmarked) [TCMDC-138825],1.46
2,Cc1cc(OCCCN2CCCC2)ccc1NC(=O)COc1ccc(Cl)cc1C(=O)c1cc(C#N)cc(C(F)(F)F)c1 [TCMDC-138904],58.86
3,Cc1ccc(NC(=O)c2ccc3ncccc3c2)cc1OC1CCN(Cc2ccsc2)CC1 [TCMDC-134270],12.12
4,COc1cc2nc(NC3CCN(Cc4ccccc4)CC3)nc(N)c2cc1OC [TCMDC-131886],84.09
5,CC1(C)N=C(N)NC(NOCc2ccc(Cl)c(Cl)c2)=N1 [TCMDC-131606],-8.519
6,c1ccn2c(-c3ncnc(NCc4ccc5c(c4)CCO5)n3)cnc2c1 [TCMDC-135175],28.7
7,COC(=O)C(C)NCC(=O)c1ccccc1 (stereo not drawn) [TCMDC-131767],45.43
8,Nc1nc(N)c2c(ccc3c2ccn3C2CCCCC2)n1 [TCMDC-137871],105.4
9,O=C(Nc1ccc(Cl)cc1)NC1CCN(CCCCCNC(=O)C2CC2c2ccc(Cl)c(Cl)c2)CC1 (stereo not drawn) [TCMDC-136251],-16.96
10,CCOc1c(CNCCCNc2nc3ccccc3[nH]2)cc(I)cc1OC [TCMDC-140105],34.54
11,COc1ccc(C2CC(=O)C3=C(C2)NC(C)=C(C(=O)OC2CCCC2)C3c2ccc(O)cc2)cc1OC (stereo not drawn) [TCMDC-125626],11.61
12,O=S(=O)(c1ccc(OCc2ccc(Cl)cc2)cc1)c1cc2c(cc1OCc1ccccc1)CCN(CC1CC1)CC2 [TCMDC-134410],0.8378
13,c1ccc(-c2nnc(-c3ccccn3)nc2NC2CCCCC2)cc1 [TCMDC-123764],29.34
14,FC(F)(F)c1cc(Nc2ncnc3ccc(Br)cc23)ccc1OCc1ccccc1 [TCMDC-131923],9.607
15,CN(C)S(=O)(=O)c1ccc(N2C(=O)C3C(C2=O)C2(c4ccccc4)C(=O)C3(c3ccccc3)C(c3ccccc3)=C2c2ccccc2)cc1 (centres unmarked) [TCMDC-132095],-66.42
16,Cn1c(N)c(C(=O)CSc2nnc(-c3cccs3)n2Cc2ccccc2)c(=O)n(C)c1=O [TCMDC-124496],-5.537
17,O=C(NC1CCN(c2ccnc3ccccc23)C1)c1ccc(OC(F)(F)F)cc1 (centres unmarked) [TCMDC-133582],-7.681
18,O=C(CCC1CCCC1)N(Cc1ccc(-c2ccc(CNCCc3ccccn3)cc2)cc1)CC1CCCCN1 (stereo not drawn) [TCMDC-141445],104.1
19,Cc1ccc(Nc2c3ccccc3nc3ccc(C)cc23)cc1 [TCMDC-124153],-51.64
20,CC(CCc1ccccc1)NCC(O)c1ccc2c(c1)S(=O)(=O)c1ccccc1N2 (centres unmarked) [TCMDC-131254],-29.84
21,Cc1cc(N[C@@H](CC(C)C)C(=O)Nc2ccccc2)nc(NCCc2ccc(F)cc2)n1 [TCMDC-134797],10.71
22,CC1CN(Cc2ccccc2)CCN1c1ccc(NC(=O)c2cccs2)cc1 (centres unmarked) [TCMDC-135005],31.52

row,Compound,% Inhibition [%]
1,FC(F)(F)COc1ccc(CCNCCCCNCCc2ccc(OCC(F)(F)F)c3ccccc23)c2ccccc12 [TCMDC-137282],101.8
2,CCC(C)(C)NC(C)C(O)c1ccc(C(F)(F)F)cc1 (centres unmarked) [TCMDC-138152],-4.943
3,COc1ccc(NC(=O)/C=C/c2ccccc2Cl)cc1OCCN1CCC(N2CCCCC2)CC1 [TCMDC-140698],-6.505
4,COc1cc(NC(=O)CCCCCCCCN2CCN(C)CC2)c2ncccc2c1 [TCMDC-138212],0.271
5,CC1CCC(C(C)C)C(OC(=O)CSc2nnc3c(n2)[nH]c2ccccc23)C1 (centres unmarked) [TCMDC-124002],54.66
6,COC(=O)c1ccc(OCC(O)CO)cc1O (stereo not drawn) [TCMDC-123463],4.056
7,Cc1[nH]c(C)c(-c2ccc(-c3ccc(OC(F)(F)F)cc3)nc2)c(=O)c1Cl [TCMDC-135677],60.39
8,COc1ccc2c(c1CNCCCCCCNCc1c(OC)ccc3c1CCCC3)CCCC2 [TCMDC-137817],117.4
9,O=C(NCCCCN1CCC(c2ccc3c(c2OC(=O)c2ccc(NC(=O)c4ccc(Cl)cc4)cc2)CCCC3)CC1)c1ccc(NC(=O)c2ccc(Cl)cc2)cc1 [TCMDC-138644],102.3
10,Cc1ccc(O)c(C(=O)c2cnc3c(c2)c(-c2ccc(F)cc2)c(C#N)c(=O)n3C)c1 [TCMDC-124507],19.5
11,COC(=O)c1ccc(CC(C)NCC(O)c2cccc(C(F)(F)F)c2)c(OC)c1 (centres unmarked) [TCMDC-131469],14.6
12,CN(C)CCCOc1ccc(CNCC(C)(C)c2nc(-c3ccc(Cl)c(O)c3)c(-c3ccncc3)[nH]2)cc1 [TCMDC-140650],71.95
13,CCc1ccc(CN(Cc2ccc(C)cc2)Cc2ccc(NC(C)=O)cc2)cc1 [TCMDC-140034],13.22
14,O=c1cc(NCCCNCc2ccc(Cl)c(Cl)c2)[nH]c2ccc(Cl)cc12 [TCMDC-139400],23.89
15,COc1cc(C(=O)Nc2cccc(-c3nc4ccccc4[nH]3)c2)cc(OC)c1OC [TCMDC-125848],-4.164
16,C=CCOC(=O)N1CCC(CNCc2cccc(-c3ccc(-c4nc5cccc(C)c5[nH]4)cc3)c2)C1.O=C(O)C(F)(F)F (centres unmarked) [TCMDC-133040],4.148
17,CC(C)N1CCC(N(Cc2ccc(-c3ccc(C(F)(F)F)cc3)cc2)C(=O)Cn2c(CCc3cccc(F)c3F)cc(=O)c3cn(C)nc32)CC1 [TCMDC-136048],117.7
18,CCOc1ccc2nc(C)cc(NN=Cc3cccc(C)n3)c2c1 [TCMDC-142050],48.92
19,COc1ccc2nccc(N3CCC(CCNCc4ccc5c(n4)NC(=O)CO5)CC3)c2n1 [TCMDC-141943],5.733
20,CN1CCN(Cc2ccc(-c3ccc4c(Nc5cc(O)c(Cl)cc5F)ccnc4c3)o2)CC1 [TCMDC-138446],74.65
21,Cc1cc(NC(=O)NCCN2CCC(NC(=O)c3ccc(C(F)(F)F)cc3)CC2)c2ccccc2n1 [TCMDC-136174],-43.73
22,CN1CCC(c2ccc(NC(=O)c3ccc(-c4cccc(C(F)(F)F)c4)o3)cc2)CC1 [TCMDC-134195],6.508

row,Compound,% Inhibition [%]
1,CC(=O)Nc1ccc(C(=O)NC2CCN(c3ccnc4cc(Cl)ccc34)CC2)cc1 [TCMDC-133572],1.937
2,Cc1ccc(NC(=O)c2ccnc(N3CCN(c4ccncc4)CC3)c2)cc1F [TCMDC-135102],18.96
3,Cc1cc(N2CCCC2)nc(Nc2ccc(NC(=O)CC(C)C)cc2)n1 [TCMDC-124715],12.42
4,CC(C)CCN1CCCN(Cc2cccc(NC(=O)c3ccc(Cl)c(Cl)c3)c2)CC1 [TCMDC-141827],68.73
5,Cc1ccccc1NC(=S)NC1CCN(CCCCCNC(=O)/C=C/c2ccc(Cl)c(Cl)c2)CC1 [TCMDC-135897],97.66
6,C[C@H](Cc1ccc(CCc2ccc(C[C@@H](C)NC[C@H](O)c3cccc(Cl)c3)cc2)cc1)NC[C@H](O)c1cccc(Cl)c1 [TCMDC-131551],114.3
7,COc1ccc(Cl)cc1NC(=O)Nc1ccc2c(c1)CCN(C1CCC1)CC2 [TCMDC-136006],9.191
8,O=c1[nH]c(Cc2ccccc2)nc2ccc(Cl)cc12 [TCMDC-123986],41.17
9,O=C(Nc1ccc(Cl)cc1)OCCn1nnnc1C(c1ccc(Cl)cc1)N1CCOCC1 (stereo not drawn) [TCMDC-124138],-11.24
10,CC(=O)Nc1nc(C(=O)Nc2cccc(-c3cccc(-c4nc5ccccc5[nH]4)c3)c2)cs1 [TCMDC-137121],-11.21
11,COc1ccc(C(=O)Nc2ccc(Nc3nc(C)cc(N(C)C)n3)cc2)c(OC)c1 [TCMDC-124727],63.21
12,COc1ccc(N2CCN(CCCC/C=C/c3ccc(NC(=O)c4cc(Cl)cc(Cl)c4)cc3)CC2)c(OC)c1 [TCMDC-138219],10.07
13,C1=C(c2c[nH]c3ccccc23)CCN(Cc2ccccc2)C1 [TCMDC-123457],-71.35
14,CC1Cc2ccccc2N1S(=O)(=O)c1cccc(C(=O)Nc2nc(-c3ccccn3)cs2)c1 (centres unmarked) [TCMDC-124559],76.73
15,CC(C)n1ncc2c(C(=O)Nc3ccc(C#N)c(Cl)c3)cc(C3CC3)nc21 [TCMDC-125244],-17.87
16,COc1ccc2nccc([C@@H](O)CN3CCC(NCc4ccc(OC)c(NC=O)c4)CC3)c2c1 [TCMDC-141568],1.46
17,O=C(Nc1ccc(F)c(F)c1)c1ccc(CN2CCCN(Cc3cccc(O)c3)CC2)cc1 [TCMDC-136390],-4.727
18,OCC1CCN(Cc2ccc(-c3ccc(-c4nc5ccc(C(F)(F)F)cc5[nH]4)cc3)cc2)CC1 [TCMDC-133124],-13.18
19,c1cc(CN2CCN(c3ccncc3)CC2)cc(-c2cccc(-c3nc4ccccc4[nH]3)c2)c1 [TCMDC-132923],40.29
20,N#Cc1ccc(CN2CCCN(Cc3cccc(NC(=O)c4cc5ccccc5s4)c3)CC2)cc1 [TCMDC-141866],-28.76
21,O=C(Nc1ccc(N2CCN(c3ncccc3C(F)(F)F)CC2)nc1)c1cccs1 [TCMDC-125784],10.79
